Test [1] is described as follows: qHTS assay to identify small molecule antagonists of the estrogen related receptor (ERR) signaling pathway from Tox21 library - cell viability counter screen (AID 1224834). Also: nearly all actives have a fitted effect of over 30% in size. Conditions: ERR reporter cells viability, CellTiter-Fluor, 17.5 h; series mostly up to 92.4 µM. A digest of the protocol:
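Counter screen run in ERR cells (2,000 cells/well): cells pre-incubated 6 h, then treated with compounds for 17.5 h at 37 C. Fluorescence was read 30 min after CellTiter-Fluor addition.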

The target in test [2] is Luciferin 4-monooxygenase (Photinus pyralis) (UniProt P08659). In words: qHTS assay to identify small molecule inhibitors of firefly luciferase (AID 1224835). Also: nearly all actives have a fitted effect of over 25% in size. The conditions noted are these: purified P. pyralis luciferase, luminescence inhibition; series mostly up to 115 µM. Put shortly: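 Inhibition of purified Photinus luciferase is measured by luminescence. Substrate levels (D-luciferin, ATP) sit at their KM values. Each compound is tested in a concentration series.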
Luciferin 4-monooxygenase (Photinus pyralis), sequence (P08659 whole entry, looked up): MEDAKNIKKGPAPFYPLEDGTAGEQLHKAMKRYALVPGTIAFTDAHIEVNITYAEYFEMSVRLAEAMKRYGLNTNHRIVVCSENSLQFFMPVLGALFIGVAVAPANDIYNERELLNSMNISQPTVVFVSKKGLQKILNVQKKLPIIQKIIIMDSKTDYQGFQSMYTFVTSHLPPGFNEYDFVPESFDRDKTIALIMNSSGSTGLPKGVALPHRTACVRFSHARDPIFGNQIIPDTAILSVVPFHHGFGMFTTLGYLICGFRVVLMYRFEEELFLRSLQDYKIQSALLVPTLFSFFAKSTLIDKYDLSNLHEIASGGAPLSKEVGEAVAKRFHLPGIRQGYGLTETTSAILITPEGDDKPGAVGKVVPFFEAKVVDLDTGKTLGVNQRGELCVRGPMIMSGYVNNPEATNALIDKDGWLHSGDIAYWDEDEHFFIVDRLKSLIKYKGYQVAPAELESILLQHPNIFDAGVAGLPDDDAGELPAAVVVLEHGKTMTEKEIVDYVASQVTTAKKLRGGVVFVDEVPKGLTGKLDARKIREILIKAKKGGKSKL
Background: In qHTS, concentration-response curves come from the screen itself.

Test [3] is described as follows: qHTS assay to identify small molecule agonists of the constitutive androstane receptor (CAR) signaling pathway - cell viability counter screen (AID 1224836). Also: nearly all actives have a fitted effect of over 45% in size. Conditions: HepG2-CYP2B6-hCAR viability, CellTiter-Fluor, 23 h, PK11195 added to every well; series mostly up to 92.4 µM. A digest of the protocol: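 HepG2 cells stably carrying hCAR and a CYP2B6-2.2kb reporter; 15-concentration compounds plus PK11195 (final 0.75 uM), 23 hr at 37 C/5% CO2. Viability read by CellTiter-Fluor fluorescence.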

A short description of test [4]: qHTS assay to identify small molecule antagonists of the constitutive androstane receptor (CAR) signaling pathway - cell viability counter screen (AID 1224837). Also: nearly all actives have a fitted effect of over 45% in size. The conditions noted are these: HepG2-CYP2B6-hCAR viability, CellTiter-Fluor, 23 h, co-treated with 50 nM CITCO; series mostly up to 92.4 µM. Put shortly:
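CITCO at 50 nM final was added alongside compounds (15 concentrations) to double-stable hCAR/CYP2B6-2.2kb HepG2 cells. Following 23 hr at 37 C, cell viability was quantified by CellTiter-Fluor fluorescence intensity.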

The nature of test [5]: qHTS assay to identify small molecule antagonists of the estrogen related receptor signaling pathway with the pleiotropic PPARgamma coactivator (PGC) from Tox21 10K library - cell viability counter screen (AID 1224840; active = well fitted cell-killing curve with a large enough effect in the repeat runs, not every such curve was filed as active; also: nearly all actives have a fitted effect of over 40% in size). Conditions: PGC/ERR reporter cells viability, CellTiter-Fluor, 17.5 h; series mostly up to 92.4 µM. A digest of the protocol:
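Readout: fluorescence intensity from CellTiter-Fluor after 30 min at 37 C/5% CO2. Preceded by 17.5 h treatment of PGC/ERR cells with DMSO-dissolved compounds, added 6 h post-seeding.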

Test [6] is described as follows: qHTS assay to identify small molecule antagonists of the estrogen related receptor signaling pathway with the pleiotropic PPARgamma coactivator (PGC) from Tox21 10K library (AID 1224841; call rule not given here; also: actives are mostly falling curves and most rising ones were filed inactive; nearly all actives have a fitted effect of over 50% in size; also: potency is read from the fitted curve at half-maximal effect). The conditions noted are these: PGC/ERR reporter cell line, ONE-Glo luciferase, 18 h; series mostly up to 92.4 µM. Put shortly:
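One-Glo luminescence, measured after half an hour at room temperature, quantified reporter output of PGC/ERR cells. These had been plated at 2,000 per well, incubated 6 h, dosed with compounds in DMSO, then kept 18 h at 37 C.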

Test [7] deals with Thyrotropin receptor (Homo sapiens) (UniProt P16473). In words: qHTS assay to identify small molecule agonists of the thyroid stimulating hormone receptor (TSHR) signaling pathway (AID 1224843; calls by dose curve; also: nearly all actives have a fitted effect of over 45% in size). The conditions noted are these: TSHR-HEK293 cells, cAMP HTRF, agonist mode, 30 min; series mostly up to 92.4 µM. Put shortly:
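A cell-based cAMP HTRF format was run in TSHR-transfected HEK293 cells, 800 per well. Treatment: 30 min, room temperature. Detection: 1 h with labelled cAMP and anti-cAMP cryptate. Concentration-response over 15 points, three replicates.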

The nature of test [8]: qHTS assay to identify small molecule agonists of the hypoxia (HIF-1) signaling pathway - cell viability counter screen (AID 1224844; calls by dose curve; also: potency is read from the fitted curve at half-maximal effect; nearly all actives have a fitted effect of over 50% in size). The conditions noted are these: HRE-bla ME-180 viability, CellTiter-Glo luminescence, 17 h; series mostly up to 76.8 µM. A digest of the protocol:
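In this counter screen, HRE-bla ME-180 cell viability after 17 hrs of compound exposure at 37C was read by CellTiter-Glo luminescence, multiplexed with the beta-lactamase reporter measurement.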

Test [9] in a line: qHTS RealTime-Glo MT Cell Viability Assay in HepG2 cells - 24 hour (AID 1224867). Also: nearly all actives have a fitted effect of over 50% in size. Conditions: RealTime-Glo luminescence; series mostly up to 76.8 µM. A digest of the protocol: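 HepG2 cells were seeded at 600 cells/well together with NanoLuc luciferase and a cell-permeant prosubstrate, preincubated 5 h at 37 C/5% CO2, then pin-dosed with compounds in DMSO. Nonlytic luminescence from viable cells was read at each time point.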

Test [10] can be described thus: qHTS assay to identify small molecule HDAC inhibitors (AID 1259364).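 Also: wild-type HCT-116 cells with endogenous class I/II HDAC activity; top concentration of the series differs between compounds; nearly all actives have a fitted effect of over 45% in size.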 The conditions noted are these: HCT-116 HDAC-Glo I/II luminescence, 2 h; series mostly up to 92.4 µM. Put shortly:
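HCT-116 wt cells, 1,500/well, overnight attach. Compounds (DMSO) 2 h, 37 °C. HDAC-Glo I/II, 30 min RT. Luminescence.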

A short description of test [11]: qHTS assay to identify small molecule agonists of the sonic hedgehog signaling (Shh) pathway (AID 1259368; calls by dose curve;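 also: NIH/3T3-derived 3T3Gli1-Luc cells carrying a stable Gli1-driven firefly luciferase reporter; nearly all actives have a fitted effect of over 15% in size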). Conditions: NIH/3T3 Gli1-Luc reporter, luciferase, 24 h, stronger effect = higher value; series mostly up to 92.4 µM. A digest of the protocol: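 Following a 24 hr incubation with DMSO-dissolved compounds at 37 C, 5% CO2, Gli1-Luc NIH/3T3-derived cells received luciferase reagent for 30 min at room temperature prior to luminescence measurement.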

Test [12] concerns the target Estrogen receptor (Homo sapiens) (UniProt P03372). In words: qHTS assay to identify small molecule agonists of the estrogen receptor alpha (ER-alpha) signaling pathway in the presence of an antagonist (AID 1259383; calls by dose curve; also: top concentration of the series differs between compounds; nearly all actives have a fitted effect of over 15% in size). The conditions noted are these: VM7Luc4E2 cells, ERE-luciferase, +ICI-182,780, 22 h; series mostly up to 92.4 µM. Put shortly:
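Luminescent ERE-luciferase reporter, VM7Luc4E2 cells (endogenous ER-alpha); 10.0nM ICI-182,780 final; 15-point compound titration; 22hr at 37C; ONE-Glo, 30min RT.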

In test [13] the target is Thyrotropin receptor (Homo sapiens) (UniProt P16473). In words: qHTS assay to identify small molecule antagonists of the thyroid stimulating hormone receptor (TSHR) signaling pathway (AID 1259385; calls by dose curve; also: nearly all actives have a fitted effect of over 20% in size). Conditions: TSHR-HEK293 cAMP HTRF, TSH-stimulated antagonist mode; series mostly up to 92.4 µM. A digest of the protocol: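 Antagonist mode: compound-treated TSHR-expressing HEK293 cells were stimulated with 1.5 ng/mL TSH (final) in presence of Ro20-1724 for 30 min at RT. HTRF cAMP detection after 1 h; each compound tested at 15 concentrations, triplicate.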
Thyrotropin receptor (Homo sapiens), sequence (P16473 whole entry, looked up): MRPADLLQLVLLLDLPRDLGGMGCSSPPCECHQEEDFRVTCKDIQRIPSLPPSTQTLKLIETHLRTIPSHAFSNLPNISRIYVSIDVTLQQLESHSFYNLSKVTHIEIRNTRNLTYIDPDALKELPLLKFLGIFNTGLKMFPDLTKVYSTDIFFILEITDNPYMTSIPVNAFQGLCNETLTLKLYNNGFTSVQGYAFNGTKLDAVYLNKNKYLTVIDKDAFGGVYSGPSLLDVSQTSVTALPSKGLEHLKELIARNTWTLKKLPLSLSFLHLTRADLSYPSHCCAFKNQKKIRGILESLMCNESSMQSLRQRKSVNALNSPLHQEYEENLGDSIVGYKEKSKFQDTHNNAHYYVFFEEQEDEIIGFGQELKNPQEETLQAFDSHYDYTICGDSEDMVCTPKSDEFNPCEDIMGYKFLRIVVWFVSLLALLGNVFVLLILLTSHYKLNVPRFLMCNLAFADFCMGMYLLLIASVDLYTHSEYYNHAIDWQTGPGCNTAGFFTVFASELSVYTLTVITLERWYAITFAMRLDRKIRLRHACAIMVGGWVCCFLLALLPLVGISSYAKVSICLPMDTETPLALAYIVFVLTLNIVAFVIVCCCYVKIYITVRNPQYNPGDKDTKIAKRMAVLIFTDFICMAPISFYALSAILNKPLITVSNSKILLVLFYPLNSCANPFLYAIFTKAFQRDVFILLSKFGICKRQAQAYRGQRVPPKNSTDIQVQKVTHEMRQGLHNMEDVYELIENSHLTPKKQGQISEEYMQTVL

Test [14] can be described thus: qHTS assay to identify small molecule antagonists of the progesterone receptor (PR) signaling pathway - cell viability counter screen (AID 1346798). Also: nearly all actives have a fitted effect of over 50% in size. Conditions: PR-UAS-bla HEK293T viability, CellTiter-Glo luminescence, 16 h; series mostly up to 92.4 µM. A digest of the protocol:
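PR-UAS-bla HEK293T cells, 3,000/well in 2% charcoal-stripped FBS medium, dosed with compounds plus R5020 agonist and incubated 16 h at 37C. Viability then measured in the same wells by CellTiter-Glo luminescence after 30 min at RT.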

Test [15] in a line: Caspase-3/7 induction in CHO-K1 cells by small molecules, qHTS assay (AID 1346980). Also: nearly all actives have a fitted effect of over 15% in size. Conditions: CHO-K1 caspase-3/7 induction, Caspase-Glo luminescence, 17 h; series mostly up to 92.4 µM. A digest of the protocol:
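Luminescent Caspase-Glo 3/7 read (30min, room temperature) quantified apoptosis induction. Cells were wild-type CHO-K1, treated with compound for 17hr at 37 C and 5% CO2.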

Test [16] relates to estrogen-related receptor alpha (ERRalpha) with PGC-1alpha coactivator, human. In words: qHTS assay to identify small molecule antagonists of the estrogen related receptor signaling pathway with the pleiotropic PPARgamma coactivator (PGC) (AID 1224821; calls by dose curve; also: nearly all actives have a fitted effect of over 50% in size; also: potency is read from the fitted curve at half-maximal effect). Conditions: ERR/PGC reporter cell line, luciferase, antagonist mode; series mostly up to 46.1 µM. A digest of the protocol:
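PGC/ERR reporter cells; 6 h pre-incubation 37 C/5% CO2; pin-tool compound in DMSO, 18 h 37 C; One-Glo added, 30 min RT; luminescence read. qHTS antagonist mode.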

The nature of test [17]: qHTS assay to identify small molecule antagonists of the estrogen related receptor signaling pathway with the pleiotropic PPARgamma coactivator (PGC) cell viability counter screen (AID 1224822; also: potency is read from the fitted curve at half-maximal effect;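 also: viability read after 17.5 h compound exposure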). Conditions: ERR/PGC reporter cell line viability counter screen; series mostly up to 46.1 µM. Put shortly: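 17.5 h compound treatment of PGC/ERR cells at 37 C; readout CellTiter-Fluor fluorescence; run alongside the PGC/ERR antagonist screen to flag cytotoxic compounds.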

A short description of test [18]: qHTS assay to identify small molecule antagonists of the estrogen related receptor (ERR) signaling pathway from Tox21 library (AID 1224848). Also: nearly all actives have a fitted effect of over 50% in size. Conditions: ERR reporter cell line, luciferase antagonist mode, 18 h; series mostly up to 92.4 µM. Put shortly: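 ERR cell line, 2,000 cells/well. 6 h settle, then compound (DMSO) added; 18 h at 37 C; ONE-Glo luminescence after 30 min RT.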

In test [19] the target is Nuclear receptor subfamily 1 group I member 2 (Homo sapiens) (UniProt O75469). Put plainly: Human pregnane X receptor (PXR) small molecule agonists, qHTS assay (AID 1346982). Also: nearly all actives have a fitted effect of over 35% in size. Conditions: PXR-Luc HepG2, CYP3A4 luciferase reporter, 24 h; series mostly up to 92.4 µM. A digest of the protocol: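 Tox21 qHTS; PXR-Luc HepG2; compounds pinned from DMSO; 24 hr, 37 C; ONE-Glo luciferase detection, 30 min room temperature.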
Nuclear receptor subfamily 1 group I member 2 (Homo sapiens), sequence (O75469 whole entry, looked up): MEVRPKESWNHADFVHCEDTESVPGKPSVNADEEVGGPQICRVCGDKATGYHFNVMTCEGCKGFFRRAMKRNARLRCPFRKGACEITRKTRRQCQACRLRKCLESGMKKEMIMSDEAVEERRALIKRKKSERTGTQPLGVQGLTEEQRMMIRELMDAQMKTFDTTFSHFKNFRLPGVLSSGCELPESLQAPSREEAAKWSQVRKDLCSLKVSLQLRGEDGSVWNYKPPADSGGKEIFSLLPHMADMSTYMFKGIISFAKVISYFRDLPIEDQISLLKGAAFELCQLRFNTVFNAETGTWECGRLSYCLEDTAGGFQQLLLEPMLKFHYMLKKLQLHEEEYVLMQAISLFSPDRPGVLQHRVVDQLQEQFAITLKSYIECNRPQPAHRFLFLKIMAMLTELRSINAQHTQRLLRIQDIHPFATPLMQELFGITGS

Test [20] has as its target Estrogen receptor (Homo sapiens) (UniProt P03372). Put plainly: qHTS assay to identify small molecule antagonists of the estrogen receptor alpha (ER-alpha) signaling pathway using the BG1 cell line in the presence of 0.1 nM 17-beta-estradiol (AID 1259244). Also: nearly all actives have a fitted effect of over 50% in size. The conditions noted are these: VM7Luc4E2 (BG1) ERE-luciferase, antagonist mode, 0.1 nM E2, 22 h; series mostly up to 92.4 µM. Put shortly: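 Luciferase signal from VM7Luc4E2 ERE-reporter cells, co-dosed with test compound and 0.1 nM final 17beta-estradiol for 22 h, read with ONE-Glo.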

Molecules are shown by their SMILES. Records with an inconclusive call do not appear. Activity calls are given as the source filed them. Unless noted, calls follow the shape of the dose curve; as a rule, active = well fitted curve in the direction sought with a large enough effect in the repeat runs; inconclusive = weak or mixed curves; inactive = no such curve, though single readings can be large; an effect the other way counts as inactive or inconclusive.

Estrogen receptor (Homo sapiens), sequence (P03372 whole entry, looked up): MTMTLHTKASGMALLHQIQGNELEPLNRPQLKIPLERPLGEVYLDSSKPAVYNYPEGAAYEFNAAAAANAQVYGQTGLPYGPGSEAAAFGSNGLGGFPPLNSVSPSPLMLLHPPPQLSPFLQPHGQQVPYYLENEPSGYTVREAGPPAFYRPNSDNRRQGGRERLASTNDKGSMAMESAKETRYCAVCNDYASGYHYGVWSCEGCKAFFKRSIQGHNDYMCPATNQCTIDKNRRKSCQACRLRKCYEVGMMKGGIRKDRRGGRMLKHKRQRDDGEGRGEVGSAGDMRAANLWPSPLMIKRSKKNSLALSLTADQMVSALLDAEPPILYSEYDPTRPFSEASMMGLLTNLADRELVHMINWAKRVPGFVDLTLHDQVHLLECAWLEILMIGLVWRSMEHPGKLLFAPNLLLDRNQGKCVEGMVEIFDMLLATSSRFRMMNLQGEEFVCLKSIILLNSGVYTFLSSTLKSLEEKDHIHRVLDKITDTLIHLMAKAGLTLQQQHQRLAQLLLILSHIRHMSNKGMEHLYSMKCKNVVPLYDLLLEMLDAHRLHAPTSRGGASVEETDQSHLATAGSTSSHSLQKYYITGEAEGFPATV

For `Oc1c(I)cc(I)cc1I`, the Potency result in test [1], in test [2], in test [3], in test [4], in test [5] and in test [7] was “inactive” throughout. Further, the Potency entry in [9], in test [13] and in test [14] was “inactive” in each case. Besides, the results for the Potency in [6] and in test [8] were 61.1 µM (active) and 38.9 µM (active), respectively. In addition, the outcome in test [10], in [11], in [12] and in test [15] was inactive.
As for `CCCCCCCCCCCCCC(=O)O[C@@H]1[C@@H](C)[C@@]2(O)[C@@H](C=C(CO)C[C@@]3(O)C(=O)C(C)=C[C@@H]23)C2C(C)(C)[C@@]21OC(C)=O` (stereo not given in full), the Potency entry in [16] was “inactive”.
For `CC1(C(=O)O)C2CCC(O2)C1(C)C(=O)O` (stereo not given), in test [16], the Potency entry was “inactive”.
As for `Cc1ccc(O)cc1C`, the Potency result in [2] and in test [14] was “inactive” each time.
Consider `N#CCCNCCC#N`, for which, in test [13], the Potency result is “inactive”.
In the case of `COC[C@H]1OC(=O)c2coc3c2[C@@]1(C)C1=C(C3=O)C2CCC(=O)[C@@]2(C)C[C@H]1OC(C)=O` (stereo not given in full), the Potency result in test [16] and in test [17] was “inactive” throughout.
Consider `O=[N+]([O-])/C=C/c1ccc2c(c1)OCO2`, for which the Potency in test [17] was 22 µM (active).
Same read-out and setting: the entry for `c1ccc(CCCN2CCN(CCOC(c3ccccc3)c3ccccc3)CC2)cc1` is “inactive”.
As to `CCNC(=O)[C@H]1O[C@@H](n2cnc3c(N)ncnc32)[C@H](O)C1O` (stereo not given in full), the Potency result in test [16] and in test [17] was “inactive” each time.
For the molecule `O=C(O)/C=C\C(=O)O`, the Potency entry in test [1], in test [5], in test [6], in test [18] and in [19] was “inactive” each time.
Turning to `O=C(O)/C=C/C(=O)O`, the Potency entry in [1], in test [5], in test [6], in test [18] and in test [19] was “inactive” throughout.
For the molecule `CCC1C(=O)OCC1Cc1cncn1C` (stereo not given), the Potency result in [1], in test [5], in [6] and in [18] was “inactive” throughout.
On to `O=S1(=O)N(CCN2CC=C(c3c[nH]c4cc(F)ccc34)CC2)c2cccc3c2N1CCC3`, for which the Potency in [16] is 23.7 µM (active).
Turning to `C/C=C(/C)C(=O)O[C@H]1C(C)=C2[C@H]([C@@H]1OC(=O)CCCCCCC)[C@@](C)(OC(C)=O)C[C@H](OC(=O)CCC)[C@@]1(O)[C@H]2OC(=O)[C@@]1(C)O`, the Potency in [17] was 8.1 µM (active).
Take `C[N+]1(C)[C@@H]2CC(OC(=O)[C@H](CO)c3ccccc3)C[C@H]1[C@@H]1O[C@@H]12` (stereo not given in full): the Potency result in [1] and in [5] was “inactive” in each case.
Turning to `CC(=O)c1c(O)c(C)c(O)c(Cc2c(O)c3c(c(C(=O)/C=C/c4ccccc4)c2O)OC(C)(C)C=C3)c1O`, the Potency in test [17] is 3.48 µM (active).
For the molecule `O=[N+]([O-])c1ccccc1Cl`, the Potency entry in [2] and in test [14] was “inactive” each time. The outcome in test [11] and in [15] was inactive.
For `Cc1ccc2ccccc2c1C`, the Potency result in [2] and in test [14] was “inactive” throughout. Also, the result in test [10] was inactive.
Regarding `CCC1(c2cnc[nH]2)Cc2ccccc2C1`, in [20], the Potency entry is “inactive”. Besides, in test [12], the outcome was inactive.
For the molecule `CC(C)(C)c1ccc(O)cc1`, the Potency result in [14] is “inactive”.
For `c1ccccc1`, the Potency entry in [20] and in test [19] was “inactive” each time. For the same molecule, the outcome in test [12] was inactive.
Turning to `Oc1c(Cl)cc(Cl)cc1Cl`, in [10], the molecule was classed as inactive. Further, in [14], the Potency result is “inactive”.

Values taken from PubChem BioAssay (Tox21).
